The nature of test [1]: NCI Yeast Anticancer Drug Screen. Data for the rad50 strain (AID 155).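 Also: 0% = growth of vehicle-only cultures of the same strain.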 Particulars: S. cerevisiae rad50 strain growth inhibition; at 50.0 µM; active compounds read high. In a few lines: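 Readout: growth inhibition relative to vehicle-treated cultures. Compound exposure was carried out in a genetically defined yeast strain deficient in DNA damage repair.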
Test [2] is described as follows: NCI Yeast Anticancer Drug Screen. Data for the mec2-1 strain (AID 157). Particulars: S. cerevisiae mec2-1 strain, at 50.0 µM, active compounds read high. In a few lines: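 Readout is yeast growth inhibition, normalised to vehicle-treated controls, in the mec2-1 strain exposed to compound.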
Test [3] can be described thus: NCI Yeast Anticancer Drug Screen. Data for the sgs1 mgt1 strain (AID 161).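 Also: 0% = growth of cultures given vehicle only.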 Particulars: S. cerevisiae sgs1 mgt1 strain, at 50.0 µM, active compounds read high. In a few lines:
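Growth of a repair-deficient yeast mutant was monitored after compound treatment and expressed as inhibition relative to vehicle-treated cultures.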

The nature of test [4]: NCI Yeast Anticancer Drug Screen. Data for the cln2 rad14 strain (AID 165).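 Also: 0% = growth equal to vehicle treated cultures.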 Conditions: S. cerevisiae cln2 rad14 strain, at 50.0 µM, active compounds read high. The essentials: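 Relative to vehicle controls, growth inhibition of compound-treated cln2 rad14 yeast was recorded.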
Test [5] in a line: NCI Yeast Anticancer Drug Screen. Data for the bub3 strain (AID 167). Conditions: S. cerevisiae bub3 mutant strain, at 50.0 µM, active compounds read high. The essentials: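 Readout: yeast growth inhibition, expressed relative to vehicle-only wells. The test organism is a mutant strain from a panel with lesions in DNA repair or checkpoint genes.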
Test [6] can be described thus: NCI Yeast Anticancer Drug Screen. Data for the mlh1 rad18 strain (AID 175). Particulars: S. cerevisiae mlh1 rad18 strain growth inhibition; at 50.0 µM; active compounds read high. The essentials: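 Test agents were incubated with a yeast strain of defined genotype (DNA damage repair defect). Inhibition of growth was derived by comparison with vehicle-exposed cultures.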

The panel holds about 79,000 compounds, 15% with a hit somewhere; the sample as a whole holds those more often. A number with no mark means an inactive call. Calls of active or inactive are those of the source. Rule as the data show it: active = growth inhibition above about 70%; inactive = the rest.

For the compound `COC1=CC=C2[C@@H]3Cc4ccc(OC)c5c4[C@]2(CCN3CCCl)C1O5` (some centres undefined), the growth inhibition in test [1] was 27%; in test [2], -5.35%; in test [3] it was 4.75%; in test [4], 8.2%; in test [5], 6.85%; in test [6], 10.6%.
For `CC1CCNC(C)C1` (centres undefined), the growth inhibition was 35.3% in test [1]; -10.4% in test [2]; -13.8% in test [3]; -62.9% in test [4]; 17.9% in test [5]; 8.6% in test [6].
Regarding `CCOC(=O)C(C[Si](C)(C)C)P(=O)(OCC)OCC` (centres undefined), the growth inhibition in test [1] was -24.6%; in test [2], -21.9%; in test [3], -58.4%; in test [4], -28.6%; in test [5], -26.7%; in test [6], -33%.
As to `COC(=O)CCc1ccc(NP(=O)(Oc2ccccc2)N(CCCl)CCCl)cc1` (centres undefined), the growth inhibition was 13.3% in test [1]; 20.2% in test [2]; 23.4% in test [3]; 35.8% in test [4]; 12.2% in test [5]; -8.55% in test [6].
Take `CCOP(=O)(OCC)O/N=C(/CC)c1ccccc1`: the growth inhibition is 5.35% in test [1]; -8.75% in test [2]; 11.4% in test [3]; -13.4% in test [4]; -1.55% in test [5]; -12.1% in test [6].
`O=C(Nc1ccccc1F)C(Cl)(Cl)Cl`: the growth inhibition in test [1] is 6.55%; in test [2], -5.2%; in test [3], 9.3%; in test [4], -5%; in test [5], 16.7%; in test [6] it was 26.2%.
As to `CNCCc1ccc(O)cc1`, the growth inhibition in test [1] is -9.2%; in test [2], -1.85%; in test [3] it was -0.75%; in test [4] it was -23.3%; in test [5] it was 1.35%; in test [6] it was -0.65%.
As to `N#CCc1ccccc1.N#CCc1ccccc1.[C-]#[O+].[C-]#[O+].[C-]#[O+].[C-]#[O+].[W]`, the growth inhibition was -10.9% in test [1]; -16.2% in test [2]; -7.1% in test [3]; -33.2% in test [4]; -5.05% in test [5]; -11.3% in test [6].
Take `CCCCCCCCP(=O)(O)OP(=O)(O)OCC1OC(n2ccc(N)nc2=O)C(O)C1O` (centres undefined): the growth inhibition in test [1] was -11.2%; in test [2], -20.1%; in test [3] it was -9.55%; in test [4], 7.15%; in test [5], -12.2%; in test [6], -9%.
In the case of `CCC(C)(C)C(=O)Nc1cccc(OC(=O)NC)c1`, the growth inhibition in test [1] is 2.1%; in test [2] it was -9.1%; in test [3] it was 9.85%; in test [4], -3.35%; in test [5] it was 13.2%; in test [6] it was -16.9%.
For `Cc1cccc(OP(=O)(c2ccccc2)c2ccccc2)c1`, the growth inhibition in test [1] is 15.7%; in test [2], 0.35%; in test [3] it was 22.6%; in test [4], -40.6%; in test [5], 3.55%; in test [6] it was -15.9%.
Regarding `CCNC(=O)Oc1c(Cl)cc(S(=O)(=O)F)cc1Cl`, the growth inhibition in test [1] is 43.6%; in test [2] it was 22.8%; in test [3], 32.1%; in test [4] it was 12.5%; in test [5], 16%; in test [6], 26.4%.
In the case of `Nc1cccc2c1Cc1cc([N+](=O)[O-])ccc1-2`, the growth inhibition in test [1] is 8.1%; in test [2] it was -37.2%; in test [3] it was 17.6%; in test [4], -14.4%; in test [5], 3.6%; in test [6], -1.4%.
For `O=NN1CCCCC1`, the growth inhibition was -18.2% in test [1]; 7.1% in test [2]; 28.4% in test [3]; -15.1% in test [4]; 0.15% in test [5]; 18.9% in test [6].
Take `CS(=O)(=O)c1ccc(COP(N)(=O)N(CCCl)CCCl)cc1` (centres undefined): the growth inhibition is 17.1% in test [1]; -8.05% in test [2]; -0.95% in test [3]; 11.3% in test [4]; -4.2% in test [5]; 17.7% in test [6].
Turning to `O=NNc1cnc2ccccc2n1`, the growth inhibition in test [1] is 48.5%; in test [2], -0.25%; in test [3], -9.75%; in test [4] it was -5.4%; in test [5] it was -38.2%; in test [6], 12.2%.
Regarding `COc1cc(N=Nc2ccc([N+](=O)[O-])cc2)ccc1N(CCCl)CCCl`, the growth inhibition was -8.55% in test [1]; -13.2% in test [2]; -16.9% in test [3]; 11.2% in test [4]; -10.6% in test [5]; 12.8% in test [6].
For `Oc1ccc(Cl)c(Cl)c1`, the growth inhibition in test [1] is -3.45%; in test [2], -32.5%; in test [3], -72.8%; in test [4] it was -3.1%; in test [5] it was -51.5%; in test [6], -13.8%.
On to `ClCc1nc(-c2ccco2)no1`, for which the growth inhibition in test [1] is 6.1%; in test [2], 51.2%; in test [3], 20.6%; in test [4] it was -42.5%; in test [5] it was 4.55%; in test [6], 29.9%.
With `CC([NH-])C(=O)O.[Cl][Pt][Cl]` (centres undefined), the growth inhibition was -25.6% in test [1]; -9.6% in test [2]; -24.9% in test [3]; 7.55% in test [4]; -10.6% in test [5]; -9.55% in test [6].
For `CC1(C)N=C(N)N=C(N)N1c1ccc(CCc2ccc(S(=O)(=O)F)cc2Cl)c(Cl)c1`, the growth inhibition was 99.4% (active) in test [1]; 99.7% (active) in test [2]; 99.7% (active) in test [3]; 81.5% (active) in test [4]; 99.2% (active) in test [5]; 99.5% (active) in test [6].
For `CC1(C)N=C(N)N=C(N)N1c1ccc(CCCCc2cc(Cl)ccc2S(=O)(=O)F)c(Cl)c1`, the growth inhibition was 99.3% (active) in test [1]; 99.7% (active) in test [2]; 99.5% (active) in test [3]; 98.4% (active) in test [4]; 98.5% (active) in test [5]; 99.6% (active) in test [6].
In the case of `CC(C)C(O)(C(=O)OCC1=CC[N+]2([O-])CCC(O)C12)C(C)O` (centres undefined), the growth inhibition in test [1] was -16.9%; in test [2], -29.7%; in test [3] it was -9.7%; in test [4], 4%; in test [5] it was -7.45%; in test [6], -7.3%.
In the case of `O=NNc1cccc(NN=O)n1`, the growth inhibition in test [1] was 47.2%; in test [2], -22.8%; in test [3] it was -34.1%; in test [4] it was -2.75%; in test [5], -26.5%; in test [6], -3.15%.
With `CC1CN1C1=C(Br)C(=O)C(N2CC2C)=C(Br)C1=O` (centres undefined), the growth inhibition was 73.7% (active) in test [1]; 23.1% in test [2]; 84% (active) in test [3]; -3.05% in test [4]; 62% in test [5]; 79.8% (active) in test [6].
For the compound `O=S(=O)(O)C(Br)(Br)Br`, the growth inhibition in test [1] was 29.4%; in test [2], 5.3%; in test [3] it was 23.6%; in test [4], -26.9%; in test [5], 7.25%; in test [6], 28.2%.
In the case of `COc1ccc(Oc2cc3c(cc2OC)CCN(C)C3)cc1`, the growth inhibition in test [1] is 15.9%; in test [2], 7.7%; in test [3], 20.1%; in test [4], -0.6%; in test [5] it was -22.9%; in test [6], -6.6%.
Consider `O=NN1CCCS1(=O)=O`, for which the growth inhibition in test [1] is 21.2%; in test [2], 17.9%; in test [3], 15.8%; in test [4], 14.3%; in test [5], 3.95%; in test [6], 18.8%.
On to `COC1CCC2NCCNC2C1` (centres undefined), for which the growth inhibition in test [1] is 6.35%; in test [2], -6%; in test [3] it was -9.85%; in test [4] it was -22.9%; in test [5] it was -8.7%; in test [6], 2.5%.
For `Cc1cc(C)cc(OP(=O)(Oc2cc(C)cc(C)c2)Oc2cc(C)cc(C)c2)c1`, the growth inhibition was -13.3% in test [1]; -24.6% in test [2]; 5.45% in test [3]; -3.65% in test [4]; 1.7% in test [5]; -5.25% in test [6].
Regarding `C1CC[N-]CC1.CC(=N\O)/C(C)=N/O.CC(=N\O)/C(C)=N/O.CCOC(=O)CC[C-]=O.[Co+2]`, the growth inhibition is -15.1% in test [1]; 8.95% in test [2]; -10.1% in test [3]; -39.3% in test [4]; 18% in test [5]; 9.55% in test [6].
Take `CC1CCCCN1` (centres undefined): the growth inhibition in test [1] is 5.35%; in test [2], -1%; in test [3], -9.85%; in test [4], 10.2%; in test [5], 13.5%; in test [6], 2.85%.
For the compound `CCN(CC)P(=O)(N1CC1(C)C)N1CC1(C)C` (centres undefined), the growth inhibition in test [1] is 1.85%; in test [2] it was 0.75%; in test [3] it was 1.4%; in test [4] it was 2.35%; in test [5], -4.6%; in test [6], 1.35%.
Take `CC(C)CCC1C(=O)N(C)C(=O)N(C)C1=O`: the growth inhibition in test [1] was -9%; in test [2] it was -6.55%; in test [3], 3.15%; in test [4], -0.5%; in test [5], 0.55%; in test [6] it was 2.05%.
In the case of `O=P(N=C=S)(N=C=S)N=C=S`, the growth inhibition in test [1] is 5.45%; in test [2], 6.6%; in test [3] it was 9.4%; in test [4], -11.6%; in test [5] it was 0.4%; in test [6] it was -12.8%.
As to `N.N.N.N.O=C([O-])C(Cl)Cl.O=C([O-])C(Cl)Cl.[Co+3].[O-][Cl+3]([O-])([O-])[O-]`, the growth inhibition is -10.1% in test [1]; -13.2% in test [2]; -23.1% in test [3]; -15.2% in test [4]; -6.1% in test [5]; -13.6% in test [6].
With `CCC[CH2][Sn]([CH2]CCC)([n]1cncn1)[n]1cncn1`, the growth inhibition in test [1] is 92.2% (active); in test [2], 96.1% (active); in test [3] it was 93.7% (active); in test [4] it was 78.2% (active); in test [5], 88.5% (active); in test [6], 93.8% (active).
Regarding `NC(c1ccccc1)C(Cl)c1ccccc1` (centres undefined), the growth inhibition in test [1] was -6.9%; in test [2] it was -54.3%; in test [3], 3.15%; in test [4] it was -20.8%; in test [5] it was 14.9%; in test [6], -7.55%.
With `CNCCc1cccs1`, the growth inhibition in test [1] is -27.6%; in test [2], -6.4%; in test [3] it was 1.25%; in test [4], -29.1%; in test [5], 6.15%; in test [6] it was 4.7%.

Values taken from PubChem BioAssay (NCI).
